Measurements reported in ChEMBL document CHEMBL1961873, “Compounds: GSK PKIS; Assays: Nanosyn kinase panel” (2012).

Experiments:
[1] = target: T1, Tyrosine-protein kinase receptor TYRO3 (Homo sapiens) (UniProt Q06418); conditions: at 1 µM
T1 sequence (whole entry): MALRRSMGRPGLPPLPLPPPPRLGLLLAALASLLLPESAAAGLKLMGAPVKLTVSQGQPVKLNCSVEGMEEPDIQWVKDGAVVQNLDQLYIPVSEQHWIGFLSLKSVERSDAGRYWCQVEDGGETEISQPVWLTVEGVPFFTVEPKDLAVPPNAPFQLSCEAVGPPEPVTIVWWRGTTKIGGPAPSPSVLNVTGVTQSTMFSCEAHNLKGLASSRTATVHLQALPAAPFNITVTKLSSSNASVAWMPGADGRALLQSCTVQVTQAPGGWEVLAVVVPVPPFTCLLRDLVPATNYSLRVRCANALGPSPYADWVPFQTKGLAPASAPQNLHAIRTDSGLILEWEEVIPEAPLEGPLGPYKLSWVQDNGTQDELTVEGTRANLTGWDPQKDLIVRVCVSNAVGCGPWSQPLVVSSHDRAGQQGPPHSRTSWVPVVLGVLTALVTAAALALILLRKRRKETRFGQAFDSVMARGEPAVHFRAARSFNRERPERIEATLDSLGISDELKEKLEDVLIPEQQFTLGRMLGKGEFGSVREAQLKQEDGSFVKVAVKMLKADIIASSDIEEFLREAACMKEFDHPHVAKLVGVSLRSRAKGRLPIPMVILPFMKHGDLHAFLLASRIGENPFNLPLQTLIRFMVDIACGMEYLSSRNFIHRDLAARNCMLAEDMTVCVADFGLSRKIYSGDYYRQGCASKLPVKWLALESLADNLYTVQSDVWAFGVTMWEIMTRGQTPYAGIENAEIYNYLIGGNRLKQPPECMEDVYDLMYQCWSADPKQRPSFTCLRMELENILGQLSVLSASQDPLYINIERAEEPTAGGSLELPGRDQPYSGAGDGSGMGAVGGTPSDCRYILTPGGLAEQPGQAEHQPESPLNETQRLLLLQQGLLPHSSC

[2] = target: Tyrosine-protein kinase Yes (Homo sapiens) (UniProt P07947); conditions: at 0.1 µM
[3] = target: Tyrosine-protein kinase Yes (Homo sapiens) (UniProt P07947); conditions: at 1 µM
[4] = target: T2, Tyrosine-protein kinase ZAP-70 (Homo sapiens) (UniProt P43403); conditions: at 0.1 µM
T2 sequence (whole entry): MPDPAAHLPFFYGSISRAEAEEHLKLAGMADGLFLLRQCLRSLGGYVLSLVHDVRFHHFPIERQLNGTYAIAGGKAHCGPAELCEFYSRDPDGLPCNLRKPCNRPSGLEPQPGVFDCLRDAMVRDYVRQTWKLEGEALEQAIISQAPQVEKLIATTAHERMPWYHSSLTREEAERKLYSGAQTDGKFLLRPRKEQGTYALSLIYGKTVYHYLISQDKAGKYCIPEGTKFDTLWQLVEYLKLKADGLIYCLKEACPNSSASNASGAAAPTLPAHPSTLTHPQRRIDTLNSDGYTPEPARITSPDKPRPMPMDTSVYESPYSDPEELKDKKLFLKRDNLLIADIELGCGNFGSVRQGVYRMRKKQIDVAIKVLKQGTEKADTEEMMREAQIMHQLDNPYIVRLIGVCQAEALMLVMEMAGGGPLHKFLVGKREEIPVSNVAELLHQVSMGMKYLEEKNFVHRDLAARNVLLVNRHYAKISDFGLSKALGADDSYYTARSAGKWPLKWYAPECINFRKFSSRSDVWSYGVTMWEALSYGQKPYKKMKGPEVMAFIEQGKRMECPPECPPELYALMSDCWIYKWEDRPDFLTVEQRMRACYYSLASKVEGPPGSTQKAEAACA

[5] = target: T2, Tyrosine-protein kinase ZAP-70 (Homo sapiens); conditions: at 1 µM
[6] = target: Serine/threonine-protein kinase B-raf (Homo sapiens) (UniProt P15056); conditions: at 0.1 µM
[7] = target: Serine/threonine-protein kinase B-raf (Homo sapiens) (UniProt P15056); conditions: at 1 µM
[8] = tested on: Serine/threonine-protein kinase B-raf (Homo sapiens), P15056 [V600E]; conditions: at 0.1 µM
[9] = tested on: Serine/threonine-protein kinase B-raf (Homo sapiens), P15056 [V600E]; conditions: at 1 µM
[10] = target: RAF proto-oncogene serine/threonine-protein kinase (Homo sapiens) (UniProt P04049); conditions: at 0.1 µM
[11] = target: RAF proto-oncogene serine/threonine-protein kinase (Homo sapiens) (UniProt P04049); conditions: at 1 µM
[12] = target: T3, Interleukin-1 receptor-associated kinase 4 (Homo sapiens) (UniProt Q9NWZ3); conditions: at 0.1 µM
T3 sequence (whole entry): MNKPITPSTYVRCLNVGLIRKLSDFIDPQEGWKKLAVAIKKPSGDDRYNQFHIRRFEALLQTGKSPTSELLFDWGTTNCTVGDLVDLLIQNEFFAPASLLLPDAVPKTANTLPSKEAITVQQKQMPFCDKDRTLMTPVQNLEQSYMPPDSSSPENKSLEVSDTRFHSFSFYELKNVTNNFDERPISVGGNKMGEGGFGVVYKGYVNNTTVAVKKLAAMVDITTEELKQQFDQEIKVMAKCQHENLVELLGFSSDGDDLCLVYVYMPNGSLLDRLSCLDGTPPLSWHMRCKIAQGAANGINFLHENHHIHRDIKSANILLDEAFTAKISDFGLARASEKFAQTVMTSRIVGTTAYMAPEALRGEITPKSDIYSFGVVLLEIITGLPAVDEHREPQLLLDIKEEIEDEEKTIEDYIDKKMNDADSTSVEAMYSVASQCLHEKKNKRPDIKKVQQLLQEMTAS

[13] = target: T3, Interleukin-1 receptor-associated kinase 4 (Homo sapiens); conditions: at 1 µM
[14] = target: Leucine-rich repeat serine/threonine-protein kinase 2 (Homo sapiens) (UniProt Q5S007); conditions: at 0.1 µM
[15] = target: Leucine-rich repeat serine/threonine-protein kinase 2 (Homo sapiens) (UniProt Q5S007); conditions: at 1 µM
[16] = tested on: Leucine-rich repeat serine/threonine-protein kinase 2 (Homo sapiens), Q5S007 [G2019S]; conditions: at 0.1 µM
[17] = tested on: Leucine-rich repeat serine/threonine-protein kinase 2 (Homo sapiens), Q5S007 [G2019S]; conditions: at 1 µM

Chain of Leucine-rich repeat serine/threonine-protein kinase 2 (Homo sapiens), Q5S007 [G2019S] (Q5S007 whole entry G2019S): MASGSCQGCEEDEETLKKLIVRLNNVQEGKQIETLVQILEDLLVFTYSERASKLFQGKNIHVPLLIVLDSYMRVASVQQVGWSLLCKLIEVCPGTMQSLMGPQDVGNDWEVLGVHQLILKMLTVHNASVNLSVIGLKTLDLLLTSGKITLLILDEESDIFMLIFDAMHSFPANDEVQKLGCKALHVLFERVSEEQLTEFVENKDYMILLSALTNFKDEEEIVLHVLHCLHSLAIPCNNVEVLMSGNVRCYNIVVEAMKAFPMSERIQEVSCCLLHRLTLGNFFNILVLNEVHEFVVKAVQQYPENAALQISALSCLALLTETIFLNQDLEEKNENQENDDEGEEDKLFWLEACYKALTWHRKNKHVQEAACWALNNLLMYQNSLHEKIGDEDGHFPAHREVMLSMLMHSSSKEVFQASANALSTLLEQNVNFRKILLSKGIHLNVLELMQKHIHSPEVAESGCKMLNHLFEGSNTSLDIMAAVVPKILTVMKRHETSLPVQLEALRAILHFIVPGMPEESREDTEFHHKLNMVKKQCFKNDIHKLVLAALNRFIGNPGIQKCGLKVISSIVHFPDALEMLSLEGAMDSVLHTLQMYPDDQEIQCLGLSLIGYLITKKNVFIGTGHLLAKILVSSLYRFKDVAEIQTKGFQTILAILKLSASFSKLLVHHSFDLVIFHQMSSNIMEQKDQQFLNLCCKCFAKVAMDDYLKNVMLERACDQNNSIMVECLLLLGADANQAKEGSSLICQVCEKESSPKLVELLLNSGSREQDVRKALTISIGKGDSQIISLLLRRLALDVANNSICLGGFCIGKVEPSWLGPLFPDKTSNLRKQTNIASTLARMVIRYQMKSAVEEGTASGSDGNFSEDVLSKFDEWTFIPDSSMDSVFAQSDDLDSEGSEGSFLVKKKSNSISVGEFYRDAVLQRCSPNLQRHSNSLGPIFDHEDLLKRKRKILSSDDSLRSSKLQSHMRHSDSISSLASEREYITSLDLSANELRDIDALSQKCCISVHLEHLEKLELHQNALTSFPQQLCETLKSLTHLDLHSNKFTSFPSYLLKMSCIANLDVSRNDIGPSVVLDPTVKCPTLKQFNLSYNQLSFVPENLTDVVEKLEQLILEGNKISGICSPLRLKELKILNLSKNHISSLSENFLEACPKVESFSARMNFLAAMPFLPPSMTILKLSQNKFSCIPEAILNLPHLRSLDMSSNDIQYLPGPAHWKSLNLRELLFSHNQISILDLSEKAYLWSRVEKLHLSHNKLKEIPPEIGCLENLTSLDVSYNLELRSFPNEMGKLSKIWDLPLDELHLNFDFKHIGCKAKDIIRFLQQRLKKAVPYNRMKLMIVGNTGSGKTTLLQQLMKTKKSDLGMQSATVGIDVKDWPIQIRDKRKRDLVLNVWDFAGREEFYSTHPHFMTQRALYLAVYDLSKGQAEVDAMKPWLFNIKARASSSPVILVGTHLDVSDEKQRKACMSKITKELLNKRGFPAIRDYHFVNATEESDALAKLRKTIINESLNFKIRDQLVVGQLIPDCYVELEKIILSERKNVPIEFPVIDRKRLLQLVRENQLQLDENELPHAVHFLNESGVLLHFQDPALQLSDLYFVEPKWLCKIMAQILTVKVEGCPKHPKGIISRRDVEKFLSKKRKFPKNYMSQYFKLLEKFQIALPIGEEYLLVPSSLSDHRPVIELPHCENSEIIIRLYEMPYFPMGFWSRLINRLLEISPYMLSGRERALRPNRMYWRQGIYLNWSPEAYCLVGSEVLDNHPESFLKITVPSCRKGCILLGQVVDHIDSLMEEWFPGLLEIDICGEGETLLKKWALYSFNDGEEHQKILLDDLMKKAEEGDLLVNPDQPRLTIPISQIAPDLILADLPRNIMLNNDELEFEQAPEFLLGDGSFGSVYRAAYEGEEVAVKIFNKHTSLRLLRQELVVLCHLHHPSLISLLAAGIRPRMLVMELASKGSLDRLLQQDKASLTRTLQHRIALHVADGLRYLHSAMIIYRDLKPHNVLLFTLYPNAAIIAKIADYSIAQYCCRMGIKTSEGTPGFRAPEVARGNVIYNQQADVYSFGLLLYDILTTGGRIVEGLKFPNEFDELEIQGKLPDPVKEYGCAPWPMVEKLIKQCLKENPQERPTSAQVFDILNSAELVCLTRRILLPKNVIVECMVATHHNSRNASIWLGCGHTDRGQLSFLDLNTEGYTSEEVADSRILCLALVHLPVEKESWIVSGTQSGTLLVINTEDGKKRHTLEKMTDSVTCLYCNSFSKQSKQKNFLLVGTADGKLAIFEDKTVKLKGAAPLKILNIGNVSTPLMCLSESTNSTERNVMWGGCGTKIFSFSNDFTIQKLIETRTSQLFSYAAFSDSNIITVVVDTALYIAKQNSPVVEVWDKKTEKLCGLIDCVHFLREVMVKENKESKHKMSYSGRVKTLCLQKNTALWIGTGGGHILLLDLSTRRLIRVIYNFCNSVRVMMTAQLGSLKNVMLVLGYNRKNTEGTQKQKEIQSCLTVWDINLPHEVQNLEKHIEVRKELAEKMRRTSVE
Chain of Leucine-rich repeat serine/threonine-protein kinase 2 (Homo sapiens) (Q5S007 whole entry): as the sequence (Q5S007 whole entry G2019S) above, with S2019G counted along it
Chain of Tyrosine-protein kinase Yes (Homo sapiens) (P07947 2-543 limits assumed): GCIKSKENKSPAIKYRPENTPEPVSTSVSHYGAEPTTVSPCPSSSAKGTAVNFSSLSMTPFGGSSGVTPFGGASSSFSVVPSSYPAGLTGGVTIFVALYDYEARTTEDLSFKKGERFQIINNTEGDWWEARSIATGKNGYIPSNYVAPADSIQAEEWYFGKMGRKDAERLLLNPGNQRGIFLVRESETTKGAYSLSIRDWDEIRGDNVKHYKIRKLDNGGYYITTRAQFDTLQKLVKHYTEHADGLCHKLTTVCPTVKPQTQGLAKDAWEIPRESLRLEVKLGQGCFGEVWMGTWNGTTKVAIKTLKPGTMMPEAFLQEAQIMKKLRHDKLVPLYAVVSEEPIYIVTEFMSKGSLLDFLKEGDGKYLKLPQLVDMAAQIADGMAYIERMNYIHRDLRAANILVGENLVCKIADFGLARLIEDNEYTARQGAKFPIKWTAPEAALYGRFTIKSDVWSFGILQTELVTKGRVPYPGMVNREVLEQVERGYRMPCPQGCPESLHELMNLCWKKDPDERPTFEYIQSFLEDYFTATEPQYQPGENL
Chain of RAF proto-oncogene serine/threonine-protein kinase (Homo sapiens) (P04049 whole entry): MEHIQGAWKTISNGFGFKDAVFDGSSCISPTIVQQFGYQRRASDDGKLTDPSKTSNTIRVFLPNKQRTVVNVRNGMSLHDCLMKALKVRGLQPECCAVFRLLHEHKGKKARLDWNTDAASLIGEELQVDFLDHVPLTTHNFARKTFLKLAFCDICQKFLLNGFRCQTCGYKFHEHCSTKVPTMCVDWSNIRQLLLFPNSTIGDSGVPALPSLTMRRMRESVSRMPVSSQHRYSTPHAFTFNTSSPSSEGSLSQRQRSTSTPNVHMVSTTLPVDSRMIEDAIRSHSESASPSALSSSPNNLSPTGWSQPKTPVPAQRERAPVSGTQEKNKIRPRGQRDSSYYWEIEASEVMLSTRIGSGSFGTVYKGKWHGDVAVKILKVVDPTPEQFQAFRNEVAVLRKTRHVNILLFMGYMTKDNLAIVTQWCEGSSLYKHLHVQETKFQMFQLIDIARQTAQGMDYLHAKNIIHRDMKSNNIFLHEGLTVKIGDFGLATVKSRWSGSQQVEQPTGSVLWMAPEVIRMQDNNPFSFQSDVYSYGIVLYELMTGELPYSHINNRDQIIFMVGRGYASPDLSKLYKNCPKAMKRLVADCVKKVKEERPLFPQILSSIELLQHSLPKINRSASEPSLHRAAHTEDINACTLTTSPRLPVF
Chain of Serine/threonine-protein kinase B-raf (Homo sapiens), P15056 [V600E] (P15056 whole entry V600E): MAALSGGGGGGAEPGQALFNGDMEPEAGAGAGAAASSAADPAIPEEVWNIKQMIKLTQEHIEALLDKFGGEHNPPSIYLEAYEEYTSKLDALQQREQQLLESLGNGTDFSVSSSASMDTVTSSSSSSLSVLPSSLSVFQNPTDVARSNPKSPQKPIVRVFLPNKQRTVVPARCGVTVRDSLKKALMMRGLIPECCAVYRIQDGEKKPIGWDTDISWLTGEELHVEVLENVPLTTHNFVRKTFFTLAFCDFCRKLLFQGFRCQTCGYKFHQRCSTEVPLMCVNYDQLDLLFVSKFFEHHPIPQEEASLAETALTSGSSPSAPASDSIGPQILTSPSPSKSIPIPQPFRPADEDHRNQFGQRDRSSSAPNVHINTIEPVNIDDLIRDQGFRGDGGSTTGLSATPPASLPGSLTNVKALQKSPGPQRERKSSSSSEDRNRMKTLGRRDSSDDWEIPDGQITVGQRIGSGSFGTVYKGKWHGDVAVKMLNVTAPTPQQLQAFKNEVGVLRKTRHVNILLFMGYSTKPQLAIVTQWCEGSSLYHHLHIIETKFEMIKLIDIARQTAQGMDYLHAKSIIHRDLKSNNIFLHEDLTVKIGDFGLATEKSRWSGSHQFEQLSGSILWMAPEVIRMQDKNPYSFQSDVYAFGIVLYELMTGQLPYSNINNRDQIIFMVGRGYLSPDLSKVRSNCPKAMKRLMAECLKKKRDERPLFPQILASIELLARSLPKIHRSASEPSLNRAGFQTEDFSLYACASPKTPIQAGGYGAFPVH
Chain of Serine/threonine-protein kinase B-raf (Homo sapiens) (P15056 whole entry): as the sequence (P15056 whole entry V600E) above, with E600V counted along it

Row | Structure (SMILES) | inhibition [1] | inhibition [2] | inhibition [3] | inhibition [4] | inhibition [5] | inhibition [6] | inhibition [7] | inhibition [8] | inhibition [9] | inhibition [10] | inhibition [11] | inhibition [12] | inhibition [13] | inhibition [14] | inhibition [15] | inhibition [16] | inhibition [17]
1 | COc1cc(N2CCN(C(C)C)CC2)ccc1Nc1nc(Nc2cccc3ncccc23)c2cc[nH]c2n1 | -0.92% | -0.19% | 1.79% | -0.91% | -0.16% | -0.4% | 0.61% | 0.32% | 1.11% | 0.02% | 10.1% | 5.39% | -0.29% | 13% | 23.2% | 24.5% | 63%
2 | COc1ccc(-c2nn3ncccc3c2-c2ccnc(Nc3ccc(F)c(F)c3)n2)cc1 | 6.24% | 39.5% | 85.2% | 2.54% | 1.2% | 5.72% | 5.29% | 4.54% | 3.83% | 0.22% | -4.25% | -0.54% | 1.76% | 5.52% | 9.6% | 6.22% | 7.92%
3 | CC1(C)CC(n2cnc(-c3ccc(F)cc3)c2-c2ccnc(N)n2)CC(C)(C)N1 | 5.65% | 0.2% | 7.25% | 0.52% | 2.37% | 1.97% | 1.13% | 1.52% | 0.8% | 6.47% | 2.12% | 4.73% | 0.49% | 0.31% | 5.05% | 2.37% | 6.19%
4 | CCn1c(-c2nonc2N)nc2cncc(C(=O)NCCNC)c21 | 5.41% | 2.4% | 5.52% | 0.59% | 1.01% | 7.93% | 7.26% | 4.48% | 4.42% | 2.61% | 0.85% | 2.49% | 3.05% | 6.11% | 28.8% | 13% | 51.8%
5 | O=C1Nc2ccccc2/C1=C1\CCc2cc(O)ccc21 | 18.8% | 3.94% | 13.6% | 3.48% | 7.74% | 6.96% | 9.83% | 8.49% | 8.96% | 0.39% | -4.27% | 0.67% | 5.31% | 17.6% | 66.3% | 22.1% | 63.6%
6 | c1ccc(-c2n[nH]cc2-c2ccnc(-c3ccc(OCCn4ccnc4)cc3)c2)nc1 | 1.47% | 1.05% | 8.13% | 2.15% | 2.34% | 2.04% | 1.85% | 0.71% | 1.34% | -0.53% | -2.1% | 4.92% | 0.82% | 0.79% | 7.44% | 3.12% | 14.5%
7 | CCS(=O)(=O)c1ccc(OC)c(Nc2ncc(-c3cccc(C(C)=O)c3)o2)c1 | 24.1% | 18.6% | 65.9% | 2.04% | 1.3% | 3.62% | 6.17% | 3.41% | 5.84% | 5.57% | 8.87% | -3.46% | 1.19% | 0.47% | 4.65% | 2.77% | 11.8%
8 | COc1ccc(Nc2ncc(-c3ccccc3)o2)cc1OC | 4.23% | 7% | 35.7% | 1.28% | 1.27% | -1.46% | 1.35% | 0.52% | 2.34% | -0.64% | 3.96% | 2.27% | 2.28% | 1.05% | 13.2% | 3.5% | 22.9%
9 | Cc1cc(O)cc(C)c1/C=C/c1cncc(C(=O)OC(C)(C)C)c1 | 4.32% | 5.5% | 31.1% | 1.34% | 1.02% | 4.14% | 7.71% | 3.83% | 6.09% | 3.1% | -0.4% | 3.06% | 1.36% | 6.27% | 9.43% | 6.75% | 10.9%
10 | CC1=C(C(=O)Nc2ccc3[nH]ncc3c2)C(c2ccc(F)cc2)N=C(c2ccc(C(F)(F)F)nc2)N1 (stereo not given) | 3.3% | 1.26% | 4.23% | 2.61% | 1.68% | 1.92% | 5.6% | 1.17% | 6.02% | 1.11% | -4.26% | -2.11% | 0.95% | 2.81% | 7.24% | 5.04% | 26%
11 | CCCNc1cccc(-n2ncc3c(N/N=C/c4ccncc4)ncnc32)c1 | 42.8% | 43.1% | 82.8% | 2.44% | 3.95% | 0% | 1.5% | 0.21% | 2.86% | -0.1% | -3.81% | 2.03% | 0.71% | 3.27% | 12.2% | 5.55% | 37.8%
12 | c1cnn2ncc(-c3ccnc(NCCCN4CCOCC4)n3)c2c1 | 2.64% | 2.68% | 0.1% | 2.13% | 2.9% | 5.35% | 7.07% | 5.41% | 5.03% | 2.81% | -5.16% | 2.04% | 1.39% | 1.69% | 1.57% | 2.1% | 5.03%
13 | CN(c1ccc(NC(=O)NCCN2CCOCC2)cc1)c1ccnc(Nc2ccc(CS(C)(=O)=O)cc2)n1 | 6.95% | 1.4% | 8.5% | 0.58% | 2.72% | 4.55% | 7.4% | 3.94% | 7.38% | 6.1% | 7.58% | -5.94% | 1.07% | 2.79% | 9.85% | 2.66% | 14.7%
14 | CC(C)c1ccc(-c2cc(-c3c[nH]nc3-c3ccccn3)ccn2)cc1 | 2.71% | 0.42% | 0.34% | 1.32% | 1.31% | 0.6% | 3.57% | 0% | 3.39% | 1.14% | 1.4% | 1.27% | 0.36% | 2.9% | 4.8% | 1.2% | 7.15%
15 | COc1cc(N2CCN(C(C)C)CC2)ccc1Nc1nc(Nc2cccc(F)c2C(=O)O)c2cc[nH]c2n1 | 3.99% | 1.69% | 8.64% | 2.69% | 7.8% | 6.1% | 7.89% | 6.27% | 7.5% | 1.76% | 0.19% | 2.04% | 2.25% | 6.61% | 16.3% | 19% | 59.3%
